Data on 40 compounds can be found in PubChem BioAssay (NCI).

Where “and” joins values, the source holds several entries; their conditions need not be identical. Equal values may be shown once. The panel holds about 83,000 compounds, 20% with a hit somewhere; the sample as a whole holds those more often.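 Step 1: grow cells in 96-well plates. Step 2: add test compound at a single concentration. Step 3: incubate 48 h. Step 4: record percent growth.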 Calls of active or inactive are those of the source. The calls were made as follows: active = growth percent below 10; inactive = the rest.

The test system of this test is MDA-MB-468 breast. Nature of the test: NCI-60 one-dose screen, 48 h (100 = growth as untreated, 0 = no growth, -100 = all killed). To be noted: 10 µM unless noted.
`CCN(CC)C(=S)SC(SC(=S)N(CC)CC)C(=O)c1nnn(-c2ccc([N+](=O)[O-])cc2)c1C`: the growth is 102% (inactive).
The result for `O=c1ccc(N=Nc2ccc([N+](=O)[O-])cc2)ccc1O` reads -15.7% (active); that for `Cc1cc(=O)[nH]c(O)c1C#N`, 97.5% (inactive) and 95.9% (inactive) and 111% (inactive).
As to `N#Cc1ccccc1OCC(=O)Nc1nc2c(s1)COc1ccccc1-2`, the growth is 98.7% (inactive).
With `Cc1ccc(Cl)cc1NC(=O)CCl` the figure was 73.5% (inactive); with `CCOc1nc(-c2ccccc2)cc2c(O)c(C(=O)O)[nH]c(=O)c12`, 96.2% (inactive); with `COc1ccc(/C(=C2\O[C@@H]([C@H](O)CO)[C@H]3OC(C)(C)O[C@@H]23)c2cc(OC)c(OC)c(OC)c2)cc1O`, 107% (inactive).
The result for `C#CCOc1cccc(Nc2ncnc3c(NC(=O)C=C)cccc23)c1` reads -15.2% (active); that for `COc1ccc(C(=S)c2cc(OC)c(OC)c(OC)c2)cc1OC(=O)CCl`, 47.5% (inactive); that for `Cc1ccc(-c2nc3nc(-c4ccc(Cl)cc4)nc(N4CCCNCC4)c3o2)cc1`, -54.2% (active).
The result for `COc1cc2c(Nc3ccc(S(N)(=O)=O)cc3)ncnc2c(OC)c1OC` reads 84% (inactive).
In the case of `FC(F)(F)c1cc(N2CCCCC2)nc(NCCCNc2ccnc3cc(Cl)ccc23)n1`, the growth is 1.13% (active).
With `CC(C)CSc1ncnc2nc[nH]c12` the figure was 104% (inactive); with `Nc1nc(N)nc(NCc2ccccc2)n1`, 114% (inactive); with `COc1ccc2[nH]c(O)c(/C=c3/cc4c(c(-c5ccc(F)cc5)n3)=Nc3ccccc3-4)c2c1`, 67.4% (inactive).
For `CCCCOc1ccc(S(=O)(=O)N2CCN(c3nccc(N4CCOCC4)n3)CC2)cc1`, the growth is 6.94% (active).
Consider `Cc1cc(/C=C/c2ccc3cc(N(C)C)ccc3[n+]2C)c(C)n1-c1ccccc1`, for which the growth was -81.9% (active).
With `CCN(CC)C(=O)C1=C(C)NC(=O)NC1c1ccc2c(c1)OCO2` (stereo not given) the figure was 112% (inactive).
The result for `CC12CCC(O)CC1=CCC1C2CCC2(C)C3=NN=CC3CC12` (stereo not given) reads 92.1% (inactive); that for `COc1ccc(C(=O)Nc2ncc(Cc3ccccc3Cl)s2)cc1`, 24.7% (inactive); that for `Clc1ccc(Nc2ncnc3c2sc2ncccc23)c(Cl)c1`, 22.2% (inactive).
As for `C=CCN1C(=O)c2cccc3c(N4CCOCC4)ccc(c23)C1=O`, the growth is -40% (active).
With `COc1cc(-c2cc3ncccc3c3nc(OCCN(C)C)c4cccnc4c23)cc(OC)c1OC` the figure was -6.09% (active).
With `O=C1c2cccc3cc([N+](=O)[O-])cc(c23)C(=O)N1CCN1CCCC1`, the growth is -53.4% (active).
`O=C(Nc1nn2c(-c3cc(C(F)(F)F)cc(C(F)(F)F)c3)nnc2s1)C1CCCC1`: the growth is -17.2% (active).
As to `NC[C@@](O)(c1ccc(Cl)cc1)c1ccc(-c2cn[nH]c2)cc1`, the growth is -40.9% (active).
Consider `O=C(N/N=C\c1c(O)ccc2ccccc12)C1CC1`, for which the growth was 11.8% (inactive).
In the case of `N=C(N)N=Nc1ccc(NN=C(N)N)cc1`, the growth was 103% (inactive).
With `CCCCCCCCn1ccc2cc(NC(=O)Cn3cc(CN4CCCCC4)nn3)ccc21` the figure was -14.6% (active).
With `O=C(Nc1ccc2c(ccn2Cc2ccccn2)c1)c1cnccn1` the figure was 103% (inactive).
The result for `CCN(CC)CCCCCCNc1cc(OC)c(Cl)c2cccnc12` reads 32.1% (inactive); that for `CSc1nc(S(C)(=O)=O)nc2[nH]c(=O)[nH]c12`, 103% (inactive).
For the compound `CN1CCN(C)c2cncc(Br)c2C1=O`, the growth was 106% (inactive).
For `COc1ccc(-c2n[nH]nc2-c2cc(OC)c(OC)c(OC)c2)cc1`, the growth is -0.494% (active).
With `CC1=NN(c2ccccc2)C(=O)/C1=C\N1CC(=O)NC1=S`, the growth is 101% (inactive).
For `CC(=O)N1N=C(c2ccc(C)cc2)CC1c1ccc(Oc2ccc(Br)cc2)cc1` (stereo not given), the growth was 75% (inactive).
`COc1ccc(CC(C)=C(c2ccc(OCCN(C)C)cc2)c2ccc(OCCN(C)C)cc2)cc1`: the growth is 68.3% (inactive).
Take `Fc1ccc(/C=C/c2cc(/C=C/c3ccc(F)cc3)n(-c3cc(F)cc(F)c3)n2)cc1`: the growth was 108% (inactive).
With `COc1cc(C(O)C2C(=O)OCC2C2(c3ccc4c(c3)OCO4)SCCCS2)cc(OC)c1OC` (stereo not given) the figure was 92.2% (inactive); with `Oc1cc(O)c(Br)cc1Br`, 101% (inactive).
